Bioassay records from PubChem.
GLP-1R inv ag = qHTS of GLP-1 Receptor Inverse Agonists (Inhibition Mode). HEK293 GLP-1R CRE-luciferase, luminescence, 24 h; GLP-1R form is constitutively active. Potency, µM (series often up to 38.3 µM), for inactives: at the highest dose activity change, negative = inhibition, hits mostly inhibitors. hit rate 1.6% among 410,000. Glucagon-like peptide 1 receptor (Homo sapiens), P43220; note: potency is the fitted concentration of half-maximal effect; % is set by controls: 0 for no effect and ±100 for the full control effect; nearly all actives have a fitted effect of over 55% in size
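Assay principle: reduced luminescence from a cAMP-responsive reporter in HEK293 cells co-expressing a constitutively active GLP-1R. Conditions: 24 hr compound incubation, 37 deg C, 5% CO2.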
GLP1R ag = qHTS of GLP-1 Receptor Agonists; Glucagon-like peptide 1 receptor (Homo sapiens), P43220; HEK293 GLP-1R CRE-luciferase, luminescence, 4-6 h; cells express a hypersensitive GLP-1R form; Potency, µM (series often up to 45.6 µM), for inactives: at the highest dose activation, usual class: activators; hit rate 0.007% among 380,000; AID 624172, 2012; note: potency is the fitted concentration of half-maximal effect; % of control where 0% means no effect
LDHA block = qHTS assay for inhibitors of human lactate dehydrogenase | L-lactate dehydrogenase A chain (Homo sapiens), P00338 | purified LDHA, NADH/diaphorase-resazurin fluorescence; stronger effect = lower value | activity change, % (values are at about 110 or 230 µM) | hit rate 0.15% among 480,000; in the data active = activity change below about -30%; inconclusive = mostly about -25% to -30%;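 note: plate controls were DMSO wells for no effect and wells without enzyme for full effect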
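Resorufin fluorescence (ex540/em590), read at 0 and 20 min after diaphorase/resazurin addition, reports the NADH left after a 5 min room-temperature reaction of 2 nM human LDH5 with 0.06 mM NADH and 0.2 mM pyruvate.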
HEK293 tox = qHTS of GLP-1 Receptor Inverse Agonists: Cytotox Screen; HEK293 cAMP-luciferase reporter cells, luminescence, 24 h; AID 624418, 2012; Potency, µM (highest dose often 38.3 µM), inactives show at the highest dose activity change, negative = inhibition, most hits filed as inhibitors; hit rate 0.13% among 410,000;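 note: loss of luciferase light is scored as toxicity; potency is the fitted concentration of half-maximal effect; % is set by controls: 0 for no effect and ±100 for the full control effect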
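Compound-treated cells are incubated 24 hr at 37 deg C under 5% CO2 after a 12 hour attachment period, then luciferase detection reagent is added and luminescence is measured following 12 min at room temperature; lowered signal indicates toxicity.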
ClpP mod = qHTS Assay for Activators of ClpP; ATP-dependent Clp protease proteolytic subunit (Bacillus subtilis (strain 168)), P80244; purified B. subtilis ClpP, FRET peptide cleavage, 20 min; Potency, µM (titrated, usually from 57.5 µM), for inactives: at the highest dose activity change, negative = active; hit rate 1.9% among 340,000; AID 651965, 2013; active = well fitted falling curve with a large enough effect; inconclusive = small, poorly fitted or top-dose-only effect; inactive = no such curve, though single readings can be large or run the other way; note: potency is the fitted concentration of half-maximal effect; the source files actives as falling curves though it sought activators and does not explain the sign; nearly all actives have a fitted effect of over 65% in size
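ClpP 10 microg/mL final, pH 8 Tris/KCl buffer with BSA, glycerol, Tween-20; compound pinned in; FRET-FV substrate; RT 20 min; Ex320/Em430; ΔFRET vs ADEP 5.8 microM, DMSO, no enzyme.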
p53 reactivation = qHTS assay for re-activators of p53 using a Luc reporter. H1299 p53-A138V BP100-luciferase reporter, luminescence, 24 h. Potency, µM (top dose mostly 92.2 µM), for the others: top-dose activity change, positive = activation, hits mostly activators. hit rate 0.063% among 320,000. AID 504706, 2011; note: potency is the fitted concentration of half-maximal effect; % of control where 0% means no effect; nearly all actives have a fitted effect of over 45% in size
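p53-null H1299 cells stably carrying temperature-sensitive p53-A138V and a BP100-luciferase reporter were pinned with compounds (4-point, 1:5 series) and held 24 hrs at 37 deg C. Luminescence was read 10 min after detection reagent.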
* hit, by the source's call; ? = inconclusive; nt = no result given; [ ] = another dose, or the depositor's remark. Hits are enriched below; roughly 2.9% of the tested compounds scored in any of these assays. Unless noted, calls come from the whole dose curve; as a rule, active = well fitted curve in the direction sought with a large enough effect; inconclusive = small, poorly fitted or top-dose-only effect, or another doubt; inactive = no such curve, though single readings can be large; an effect the other way counts as inactive or inconclusive.

SMILES	GLP-1R inv ag	GLP1R ag	LDHA block	HEK293 tox	ClpP mod	p53 reactivation
CC(C)NS(=O)(=O)c1ccc(NC(=O)Cc2ccsc2)cc1	14.8%	?	-5.7	4.6%	1.0%	0.1%
Cc1ccc(C(NC(=O)C2CCCCC2)c2c(O)ccc3ccccc23)cc1 (centres undefined)	4.47µM*	-26.2%	-1.4	?	?	11.2%
O=C(OCc1ccccc1)N1CCC2CC1c1cc(N3CCCCC3)ccc12 (centres undefined)	?	15.4%	-4.4	-1.7%	-10.2%	nt
N#CC1=C(N)SC(N)=C(C#N)C1CCc1ccccc1	-23.5%	-5.8%	5.0	8.7%	31.6µM*	-17.4%
O=C(CSc1nc2c([nH]c3ccccc32)c(=O)n1-c1ccccc1)N1CCc2ccccc21	-9.4%	nt	-8.0	1.2%	28.2µM*	nt
CCCCC(=O)NC(c1ccccc1Cl)c1c(O)ccc2ccccc12 (centres undefined)	?	4.5%	-8.2	-20.7%	0.1%	-5.2%
CC(C)NC(=S)N/N=C/c1c[nH]c2ccccc12	?	21.2%	-1.4	10µM*	1.7%	14.4%
CCN(CC)CCN(Cc1cc2cc(C)ccc2[nH]c1=O)C(=O)Nc1ccccc1OC	12.6µM*	-8.9%	-5.2	?	-8.9%	?
CCOC(=O)N1CCN(S(=O)(=O)c2cc(OCC(N)=O)c(C)cc2Cl)CC1	-7.1%	-2.9%	-3.7	5.4%	-0.6%	8.7%
Cc1ccc2cccc(SCC(=O)N3CCOCC3)c2n1	-12.4%	6.4%	-2.7	-11.9%	28.2µM*	7.9%
Cc1ccsc1/C=N/NC(=O)Cc1ccc([N+](=O)[O-])cc1	-18.0%	-1.7%	-6.4	6.9%	nt	nt
COc1c(C)cc(Br)cc1C(=O)Nc1ccc(Cc2ccncc2)cc1	10µM*	4.2%	-2.3	0.4%	nt	-3.7%
O=C(c1ccc(CN2CCc3ccccc3C2)cc1)N1CCN(c2ccccc2)CC1	?	1.3%	-0.9	-17.4%	31.6µM*	-1.3%
COc1cccc(OCc2cc(C(=O)N(C)Cc3nc4ccccc4[nH]3)no2)c1	?	10.4%	-1.5	1.1%	-5.3%	?
O=C(c1ccc(OC2CCN(CCc3ccccc3)CC2)cc1)N1CCCC1	?	10.5%	1.7	-3.0%	0.8%	-7.1%
CCOc1cc(/C=N/Nc2cccc(C(=O)O)c2)ccc1OC(=O)c1ccccc1	?	-4.2%	-7.4	-9.1%	nt	-8.0%
Cc1cccc(S(=O)(=O)c2c(N)n(Cc3ccco3)c3nc4ccccc4nc23)c1	38.2%	0.1%	-7.7	106.1%	6.31µM*	-3.9%
CN(CC(=O)Nc1cccc(F)c1)C(=O)c1ccccc1Cc1ccccc1	12.6µM*	-1.3%	-1.8	-24.2%	-0.6%	-5.1%
CC(=O)c1ccc(OC(=O)c2nn(C(C)C)c(=O)c3ccccc23)cc1	nt	nt	-0.2	nt	nt	nt
O=C(COc1cccc2ccccc12)N(C1CCCC1)C1CCS(=O)(=O)C1 (centres undefined)	nt	nt	-3.1	nt	nt	nt
O=C1CCCCC1C(O)(C(=O)c1ccccc1)c1ccccc1 (centres undefined)	10µM*	0.7%	-5.5	1.2%	-0.2%	nt
O=C(Nc1ccc(Oc2ccc3ccccc3c2)cc1)c1ccco1	?	5.6%	-3.3	-17.6%	15.8µM*	-10.7%
CNC(=S)NNC(=O)C(Sc1ccccc1)c1ccccc1 (centres undefined)	nt	nt	-32.0*	nt	nt	nt
COc1ccc(C(=O)C2CCCN(C(=O)CCNC(C)=O)C2)cc1OC (centres undefined)	7.4%	-3.1%	-14.0	1.3%	-12.3%	-5.5%
Cc1noc(NS(=O)(=O)c2ccc(NC(=O)c3ccccc3NS(=O)(=O)c3ccc(F)cc3)cc2)c1C	-16.4%	-4.0%	-14.5	-1.3%	nt	-1.8%
SMILES	GLP-1R inv ag	GLP1R ag	LDHA block	HEK293 tox	ClpP mod	p53 reactivation
CN(C)CCNC(=O)/C(=C/c1ccc(-c2ccc(Cl)cc2)o1)NC(=O)c1ccccc1	?	-4.5%	-4.6	?	15.8µM*	-18.5%
Cn1c(Sc2ccccc2Cl)c(C=O)c2ccccc21	?	10.3%	-0.3	-12.9%	-0.6%	-5.7%
CC1(C)S[C@@H]2[C@H](NC(=O)COc3ccccc3)C(=O)N2[C@H]1C(=O)O	nt	-3.9%	nt	nt	nt	nt
Cc1ccccc1N(C(=O)c1snc(C(N)=O)c1N)C(C(=O)NC1CCCC1)c1ccco1 (centres undefined)	?	13.4%	-11.2	1.7%	nt	-8.0%
O=C(/C=C\Nc1cccc(F)c1)c1ccc2c(c1)OCO2	10µM*	-4.4%	-5.2	6.2%	-7.4%	-3.6%
O=C(OCc1ccccc1)N1CCC2CC1c1cc(N3CCNCC3)ccc12 (centres undefined)	?	27.8%	-31.2*	2.1%	-1.5%	nt
CN=C(N)NCCC[C@H](N)C(=O)O	6.7%	-0.2%	-3.3	-0.6%	-6.8%	-2.4%
O=C(CCc1ncc(-c2ccc(Cl)cc2)o1)NCc1ccc(Cl)cc1Cl	nt	nt	12.3	nt	nt	nt
CCC(C)(C)n1nnnc1C(c1cc2cc3c(cc2[nH]c1=O)OCO3)N1CCN(C)CC1 (centres undefined)	4.8%	-10.1%	-0.3	3.6%	8.91µM*	0.8%
Cc1ccc(NC(=O)Cn2c(=O)oc3cc(S(=O)(=O)N4CCCCC4)ccc32)c(C)c1	?	nt	-3.3	-0.8%	1.1%	nt
CC(C)COP(=O)(OCC(C)C)C(O)c1ccc2c(c1)OCO2 (centres undefined)	-13.4%	-4.3%	-0.2	5.5%	-6.6%	-4.7%
COc1ccc(CNc2ncnc3c2c(-c2ccccc2)cn3-c2ccccc2)cc1	6.31µM*	nt	4.3	0.4%	25.1µM*	nt
C/C(=N\NC(=O)c1cccc(S(=O)(=O)N2CCCCC2)c1)c1ccc(C)o1	0.0%[7.66 µM]	1.4%	-1.4	-16.4%[7.66 µM]	12.8%	12.9%
CCC(C)NS(=O)(=O)c1ccc(NC(=O)C(Sc2ccccc2)c2ccccc2)cc1 (centres undefined)	?	-5.1%	-3.6	8.6%[1.53 µM]	0.7%	6.1%
Nc1c(C(=O)NCc2ccccc2)c2nc3ccccc3nc2n1-c1ccc2c(c1)OCO2	?	-8.5%	-7.3	9.6%	22.4µM*	7.1%
COc1ccccc1N=Nc1ccc(O)c2ncccc12	?	-9.9%	12.4	1.26µM*	-0.9%	-6.0%
Cc1sc(-c2cc3ccccc3oc2=O)nc1-c1ccc(Cl)c(Cl)c1	-6.5%	nt	-8.2	3.9%	-10.8%	nt
COC(=O)c1cc(NC(=O)c2cc(C(C)(C)C)nn2Cc2ccc(F)cc2)ccc1N1CCOCC1	3.55µM*	-1.5%	3.1	-26.6%	-11.0%	1.2%
CC(=O)N1N=C(c2ccc(Br)cc2)OC12CCCC2	11.1%	-0.8%	-0.9	1.0%	0.5%	-2.9%
COC(=O)c1ccc(NC(=O)c2cc[n+]([O-])cc2)cc1	2.1%	-6.7%	2.2	-3.7%	nt	nt
COc1c2occc2c(OC(C)=O)c2c(=O)cc(C)oc12	10µM*	9.8%	-3.9	-15.1%	?	2.3%
COc1ccc(Br)cc1CN1CCCC(C(=O)N2CCCCCC2)C1 (centres undefined)	?	-0.3%	-32.9*	-13.8%	-2.4%	-0.5%
